# Source: the supplement of paper PMC11417369
# ± gives the standard deviation of the averaged measurements. The full ranking holds about 25,000 sequences; the median of “ln(normalized median fluorescence intensity)” is about 7.9, and the highest 2% start at about 11. The list comes from a sample in which the highest values are over-represented; it also holds similar and randomly drawn sequences.
# Test system: PfAP2-I AP2 domain 3 (GST-tagged)
# Test: gcPBM binding intensity (ln(normalized median fluorescence intensity)); higher = stronger DNA binding
# Method in brief: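 Using an Agilent 4 × 180k array, primer-extended double-stranded 36-bp intergenic genomic probes and negative controls were exposed for 1 h to GST-fused P. falciparum DNA-binding domains expressed in E. coli. Binding was carried out in 1× PBS with 1% milk, 0.2 mg/ml BSA, 0.5% salmon testes DNA and 0.03% Triton X-100, and protein was detected with Alexa488 anti-GST antibody and a 488 nm scan. Binding intensity is the highest Masliner-normalised natural-log median intensity across replicate spots of either probe orientation.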
row,Sequence,gcPBM binding intensity (ln)
1,TAACTTAATTTTAATGCACACAATTTATATATATAT [CACACA_site6022],11.2 ± 0.52
2,ACGTTACATACATATACACACACATATATATATATA [CACACA_site8203],9.22 ± 0.39
3,TATATACCACATTGTTGTACGACACATTTACATTTT [XGTACX_site8370],8.21 ± 0.57
4,AGAATTATTGTTAATGCATGTGGAAGTTAAAATATT [TGCATGCA_site188],8.48 ± 0.69
5,AAAAAAAAATATATTGCACACCTCTCAATAAAAAAA [CACACA_site172],10.3 ± 0.43
6,TATAAATCTATAAATGCACACAAGGGAAGAAAAACG [CACACA_site2965],9.46 ± 0.26
7,CACAAAATAAATTAAACACACAACATCATAGATGTA [CACACA_site4619],7.21 ± 0.54
8,TTTATATTCTTAAGTGTGCACTATATATATATATAT [GTGCAC_site9719],11.2 ± 0.23
9,TTTTTAATTTTGTGGGTGCTTTCGTGTTATTATATA,9.415 ± 0.021
10,ACTTTAAAAAGATTCACACAAAATATATAAAAATAT [CACACA_site5334],7.75 ± 0.39
11,CAATTTTACTCATAAACACACATATATATGTTATTA [CACACA_site3152],7.66 ± 0.53
12,TTTATTTATTAATACACACACACACCCCCACAAAAT [CACACA_site240],9.96 ± 0.2
13,TATATATATATTTATACACACATTAGTGTAGACATG [CACACA_site8964],8.915 ± 0.021
14,CAAAATATTTTTATAACACACATATATATAATGTGC [CACACA_site4767],7.8 ± 0.52
15,ATCAACATTATGGTTAGTACTTAGTGAATTGTTAAT [XGTACX_site4926],7.63 ± 0.59
16,ATATATAACGGGCACACACACATTTACGTATGAATA [CACACA_site1833],8.31 ± 0.49
17,ATATGTGTGTGTATTTGTACCCAATTTTTATATATA [XGTACX_site4948],8.29 ± 0.43
18,AAATTTATTATATATACATGCAATCATAAATAATGT [TGCATGCA_site539],7.68 ± 0.48
19,TCTTTTTTGAACTAGCGTACATGAAAATATTTATAG [XGTACX_site7359],7.83 ± 0.28
20,AAGGAAAATTTTTGGTGTACACAAAAAAATCCAAAA [XGTACX_site3596],8.46 ± 0.057
21,ATATTTATTTATATGTGTACTTATGTTTATATAAAA [XGTACX_site4250],8.02 ± 0.21
22,TGAACAGACAAATACACACACTCAAAAAAAAAAAAG [CACACA_site7287],7.68 ± 0.45

row,Sequence,gcPBM binding intensity (ln)
1,AAAATATAAAATAATGCACACATAAACAAAAAATCA [CACACA_site8382],10.8 ± 0.96
2,ATTTATAAAATTAATGCACACATCAGCATTTATAAA [CACACA_site1025],11.3 ± 0.79
3,AAATATAAGAAAAAGGTGCTTTTTTTTTTTTTTTTT [GTGCAC_site9700],9.79
4,TTAAAAAACTATAATACACACCAAAAATATGCACAT [CACACA_site7079],9.44 ± 0.7
5,TTATATTATATATATAGTACACATGTAATATTTCAA [XGTACX_site1791],7.76 ± 0.35
6,TTTTTTGAATTTAAAAGTACAGGCTTTTACCAAATA [XGTACX_site1356],7.7 ± 0.45
7,TCATAAACATTATGCACACAAAAATAAAAAAAAATA [CACACA_site1115],9.8 ± 0.56
8,AATTTATTAAAAAAATGTACTTATTTTTTTGTATAA [XGTACX_site5844],7.61 ± 0.11
9,TTGTATTAAAATCAAGTGCATATAATTTAAGTTCAT [GTGCAC_site9495],9.54 ± 0.042
10,TGAACATCATTTTTATGTACACACACATATACGTTG [XGTACX_site3864],7.96 ± 0.28
11,TATGAATGGTTAAGTACACACATATTAATATAGGTA [CACACA_site7606],7.79 ± 0.49
12,TAATATAATATATAGGTGCAATATTAACAAAAATTT,11 ± 0.44
13,TTACGCGCTTATTACACACACATACAAATAAGGATT [CACACA_site3486],8.06 ± 0.47
14,CATAACATAAAATAGGTGCACAAAAATTGTAATTGA,11.37 ± 0.021
15,AGGATATGCAGACACACACACATATAGATTTATATA [CACACA_site7100],7.74 ± 0.55
16,AAAATAATATAAATAATATAAGTGAGCATATATATA [TGCATGCA_negctrl_site527],7.92 ± 0.72
17,ATATATATATTATATGCACACTAATAAGACTATTTA [CACACA_site5880],9.66 ± 0.11
18,ATGTTATTAATAATTGCACACATTTTTTTTTTTTTT [CACACA_site3920],9.12 ± 0.23
19,ATTATCCATCAAAAGGTGCAAATTTTTAATTATAAA [GTGCAC_site9932],10.5 ± 0.49
20,TTTTTTCTTTTCAAGGTGCTTTATAAGAAAAAGGGA [GTGCAC_site9858],11.1 ± 0.89
21,AATTTTTTATTCTTTGCATGTCATCATATATAATAT [TGCATGCA_site549],8.12 ± 0.69
22,TTGTTTGATATCTTTGTCACGAAAAAAATATATATA [GTGCAC_negctrl_site54],7.83 ± 0.64

row,Sequence,gcPBM binding intensity (ln)
1,CATAATTTAAAAAAGGTGCAAAATGGATAATATATA [GTGCAC_site9657],11.1 ± 0.57
2,TATTAATTTCTTTTTTCTCATCACTTTCAAAATGAA [CACACA_negctrl_site1055],7.9 ± 0.47
3,TTAAAAAATAACAAGGTGCAAATAGGTTTATAAAAT,10.84 ± 0.064
4,TTCATTTTTTGCTTTCAACACACATACAATATATAT [CACACA_site9369],8.01 ± 0.49
5,TTAACATAAATATATACACACCAATGATGGCATTTA [CACACA_site4952],7.51 ± 0.52
6,TTAAAATGAAGAAGTGCACACATATATATATTTATA [CACACA_site8063],9.67 ± 0.18
7,TAGAACAAATAAAACACACACATATAAATATAGATG [CACACA_site7325],7.65 ± 0.73
8,TAATAAATCAAATGCACACACACAAAAAAAAAAAAA [CACACA_site161],9.24 ± 0.38
9,TTAGCAACTATTACTACACACATTTTTATATAACTT [CACACA_site6762],7.84 ± 0.59
10,TTTTGTAAAAAGAAAAATTAGAATATATCGTATATA [XGTACX_negctrl_site617],7.19 ± 0.45
11,CTAAATTATAGATCAGTGCAATTTAATATGAGTCCA,8.91 ± 0.22
12,AATAACAAAATATTAACACACATAACATATTATAAA [CACACA_site2803],7.55 ± 0.47
13,TTATATGCACTTTTTGCACACGTATGAATAACAAAA [CACACA_site1811],10.8 ± 0.86
14,AAAAACTTATATGATACACACGATAAACAAAATAAA [CACACA_site1039],7.91 ± 0.42
15,CATATATATATATGAACACACAAAAAGAATATTTCC [CACACA_site1493],7.62 ± 0.63
16,TTGTATTTCCTTAGGAGTACACATAAATAAGTAAAT [XGTACX_site6677],8.22 ± 0.092
17,AATATTATATATATGGGTACTAATTCCTTTAATTTC [XGTACX_site102],7.45 ± 0.53
18,ATTATGAATTTAAGACGTACAAAAAATTTTTATTCA [XGTACX_site5682],7.8 ± 0.31
19,TGTATATATTTGTGCACACCAAAGTTTGATTTTATT [CACACA_site1860],10.9 ± 0.099
20,TAATAAATGTTATTAGTGCATAATAGATAATATATT,10.8 ± 0.64
21,ACGCAATATTAACAAGTGCATTATAACACATAACAT,11.3 ± 0.61
